Source: PubChem BioAssay AID652118 (Broad Institute, 2013)
Results with a measured potency or affinity are listed apart. The source made the active and inactive calls.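 How the source made its calls: active means compounds lowering cell ATP signal whose fitted half-effect concentration is at most twice the top tested dose; inconclusive means flat curves with 30 to 70% signal loss, or poor fits; inactive means the rest.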

Assay: loss of viability in hepatoma HepG2 cells – cell-based, ATP luminescence, dry powder, cytotoxicity control, dose response (AID 652118)
Conditions: CellTiter-Glo ATP luminescence, 48 h; series mostly up to 26 µM; activity change, negative = cytotoxicity: at the top concentration
With `CC(C)OC(=O)C1(CCOc2ccccc2)CCN(Cc2ccc(O)c(Cl)c2)CC1` the “activity change, negative = cytotoxicity” value was -7.24% (inactive).
With `CC(C)(C)OC(=O)C1(CCOc2ccccc2)CCN(Cc2ccc(O)c(Cl)c2)CC1` the “activity change, negative = cytotoxicity” value was -0.39% (inactive).
For `CCOC(=O)c1c(CN2CCN(CCO)CC2)n(-c2ccccc2)c2cc(Br)c(O)cc12`, the “activity change, negative = cytotoxicity” value was -23.9% (inactive).
With `CCOC(=O)C1(CCOc2ccccc2)CCN(Cc2ccc3[nH]c(=O)oc3c2)CC1` the “activity change, negative = cytotoxicity” value was 1.95% (inactive).
In the case of `C=CCOc1ccc(CN2CCC(CCOc3ccccc3)(C(=O)O)CC2)cc1Cl`, the “activity change, negative = cytotoxicity” value is reported as -13.2% (inactive).
For `CCOC(=O)C1(CCOc2ccccc2)CCN(Cc2ccc(OC)cc2)CC1`, the “activity change, negative = cytotoxicity” value was -19.6% (inactive).
In the case of `CCN(C)C(=O)C1(CCOc2ccccc2)CCN(Cc2ccc(O)c(Cl)c2)CC1`, the “activity change, negative = cytotoxicity” value is reported as -13.9% (inactive).
For `O=C(NC1CCCC1)C1(CCOc2ccccc2)CCN(Cc2ccc(O)c(Cl)c2)CC1`, the “activity change, negative = cytotoxicity” value was -1.5% (inactive).
For `O=C(N1CCCC1)C1(CCOc2ccccc2)CCN(Cc2ccc(O)c(Cl)c2)CC1`, the “activity change, negative = cytotoxicity” value was -17.1% (inactive).
With `CCOC(=O)C1(CCOc2ccccc2)CCN(Cc2ccc(O)cc2)CC1` the “activity change, negative = cytotoxicity” value was 3.84% (inactive).
In the case of `CCOC(=O)C1(CCOC)CCN(Cc2ccc(O)c(Cl)c2)CC1`, the “activity change, negative = cytotoxicity” value is reported as -7.37% (inactive).
With `C=CCOc1ccc(CN2CCC(CCOc3ccccc3)(C(=O)NC3CCCC3)CC2)cc1Cl` the “activity change, negative = cytotoxicity” value was 0.235% (inactive).
For `CCOC(=O)C1(CCOc2ccccc2)CCN(Cc2cccc(Cl)c2)CC1`, the “activity change, negative = cytotoxicity” value was -12.2% (inactive).
With `CCOC(=O)C1(Cc2cccc(OC)c2)CCN(Cc2ccc(O)c(Cl)c2)CC1` the “activity change, negative = cytotoxicity” value was -6.29% (inactive).
In the case of `CCOC(=O)C1(CCOc2ccccc2)CCN(C(=O)c2ccc(O)c(Cl)c2)CC1`, the “activity change, negative = cytotoxicity” value is reported as -11.1% (inactive).
With `CCOC(=O)C1(CCOC)CCCN(Cc2ccc(Cl)cc2)C1` (stereo not drawn) the “activity change, negative = cytotoxicity” value was -0.17% (inactive).
With `CCOC(=O)C1(Cc2ccccc2)CCN(Cc2ccc(O)c(Cl)c2)CC1` the “activity change, negative = cytotoxicity” value was -15.9% (inactive).
For `C=CCOc1ccc(CN2CCC(CCOc3ccccc3)(C(=O)OCC)CC2)cc1Cl`, the “activity change, negative = cytotoxicity” value was -11.7% (inactive).
In the case of `C=CCOc1ccc(CN2CCC(CCOc3ccccc3)(C(=O)NCC)CC2)cc1Cl`, the “activity change, negative = cytotoxicity” value is reported as -1.24% (inactive).
With `C/C1=C\C[C@H](OC(=O)c2ccc(O)cc2)/C(C)=C/[C@@H](O)C(C)(C)CCC1` the “activity change, negative = cytotoxicity” value was -0.876% (inactive).
For `CCOC(=O)C1(CCOc2ccccc2)CCN(Cc2ccc(O)c(Cl)c2)CC1`, the outcome was “inactive”.
In the case of `CCOC(=O)C1CCN(C(=O)OC(C)(C)C)CC1`, the “activity change, negative = cytotoxicity” value is reported as -0.439% (inactive).
With `C=CCOc1ccc(CN2CCC(CCOc3ccccc3)(C(=O)N3CCCC3)CC2)cc1Cl` the “activity change, negative = cytotoxicity” value was -16.6% (inactive).
With `CCOC(=O)C1(CCOc2ccccc2)CCN(Cc2ccc(OC)c(Cl)c2)CC1` the “activity change, negative = cytotoxicity” value was 2.07% (inactive).
In the case of `CCNC(=O)C1(CCOc2ccccc2)CCN(Cc2ccc(O)c(Cl)c2)CC1`, the “activity change, negative = cytotoxicity” value is reported as 0.984% (inactive).
In the case of `O=C(Nc1ccccc1)C1(CCOc2ccccc2)CCN(Cc2ccc(O)c(Cl)c2)CC1`, the “activity change, negative = cytotoxicity” value is reported as 2.3% (inactive).
With `C/C1=C\[C@@H](O)C(C)(C)CCCC2(C)OC2C[C@@H]1OC(=O)c1ccc(O)cc1` (stereo partly drawn) the “activity change, negative = cytotoxicity” value was -14.3% (inactive).
With `C=CCOc1ccc(CN2CCC(CCOc3ccccc3)(C(=O)N(C)CC)CC2)cc1Cl` the “activity change, negative = cytotoxicity” value was -7.02% (inactive).
